# Reference: PubChem BioAssay (NCI)
# This is part of a sample that, as a whole, favours compounds with a hit. Of some 83,000 tested, about 20% had one in any assay.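 Percent growth is the endpoint: 0 to 100 indicates growth inhibition (40 means 60% inhibition), 0 means no net growth, and negative values indicate cell death.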 The source made the active and inactive calls. Rule for the calls: active = growth percent below 10; inactive = the rest.
# Tested on: EKVX NSCLC
# Assay: NCI-60 one-dose screen, 48 h (100 = growth as untreated, 0 = no growth, -100 = all killed)
# Conditions: 10 µM unless noted
row,SMILES,growth
1,O=C1C=CC2(NN=C(c3ccccc3)N2c2ccc(Cl)cc2)c2cccc(O)c21 (centres undefined),75.1% (inactive)
2,CNC(=O)c1ccc(Nc2ncc(C(F)(F)F)c(NCc3nccnc3N(C)S(C)(=O)=O)n2)cc1,-4.53% (active)
3,CN(C)C/C=C/C(=O)Nc1cc2c(Nc3ccc(F)c(Cl)c3)ncnc2cc1O[C@H]1CCOC1,4.87% (active)
4,COc1cc(Nc2c(C#N)cnc3cc(OCCCN4CCN(C)CC4)c(OC)cc23)c(Cl)cc1Cl,54.9% (inactive)
5,Cc1oc2c(C(=O)N/N=C\c3ccc(O)cc3O)c[nH]c2c1C,26.6% (inactive)
6,COc1c(OCCCN2CCOCC2)ccc2c3n(c(=NC(=O)c4cnc(N)nc4)nc12)CCN3,13.2% (inactive)
7,c1cn2cc(-c3ccc4cn[nH]c4c3)nc(Nc3ccc(N4CCOCC4)cc3)c2n1,83.9% (inactive)
8,CN1CCN(CCOc2cc(OC3CCOCC3)c3c(Nc4c(Cl)ccc5c4OCO5)ncnc3c2)CC1,43.8% (inactive)
9,O=C(Cc1ccc(-c2ccc(OCCN3CCOCC3)cc2)cn1)NCc1ccccc1,26.1% (inactive)
10,COc1ccc(F)c(F)c1C(=O)c1cnc(NC2CCN(S(C)(=O)=O)CC2)nc1N,2.22% (active)
11,CCOc1ccc(N=C(C)Nc2ccc(OCC)cc2)cc1,109% (inactive)
12,C[C@@H]1COC(Nc2ccc3ncnc(Nc4ccc(OCc5nccs5)c(Cl)c4)c3c2)=N1,32.2% (inactive)
13,CCCCCC(=O)OCc1ccc(Cl)c(Cl)c1,116% (inactive)
14,C=CC(=O)Nc1cccc(Oc2nc(Nc3ccc(N4CCN(C)CC4)cc3)nc3ccsc23)c1,16.4% (inactive)
